The panel holds about 83,000 compounds, 20% with a hit somewhere; the sample as a whole holds those more often.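 Single-dose data. Exposure time 48 hours. Values below 10 considered active.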 Values without a mark were called inactive. Activity calls are given as the source filed them.

Some test systems named below: SK-MEL-2 melanoma; EKVX NSCLC; SN12C renal; UO-31 renal; TK-10 renal; ACHN renal; CAKI-1 renal; A498 renal; CCRF-CEM leukemia; MOLT-4 leukemia; SR leukemia; RPMI-8226 leukemia; OVCAR-8 ovarian; OVCAR-5 ovarian; OVCAR-4 ovarian; SK-OV-3 ovarian; IGROV1 ovarian; OVCAR-3 ovarian; HS 578T breast; NCI/ADR-RES ovarian.
Holding throughout (assay): NCI-60 one-dose screen, 48 h (100 = growth as untreated, 0 = no growth, -100 = all killed)
Conditions in all cases: 10 µM unless noted

On to `COC(=O)CNC(=O)c1ccc(NC(=O)c2[nH]c(C)c(Cl)c2Cl)c(O[C@H]2CCNC2)c1`, for which the growth in the test with SK-MEL-2 melanoma is 108%; in the test with EKVX NSCLC, 102%; in the test on SN12C renal it was 97.5%; in the test on UO-31 renal, 84.8%; in the test on TK-10 renal it was 104%; with ACHN renal, 106%. Also, the growth in the test with CAKI-1 renal is 94.9%; in the test with A498 renal it was 89.9%; in the test on CCRF-CEM leukemia it was 91.9%; in the test on MOLT-4 leukemia, 93.5%; in the test on SR leukemia, 83.7%; in the test on RPMI-8226 leukemia, 96.7%. Also, the growth with OVCAR-8 ovarian was 101%; with OVCAR-5 ovarian it was 112%; in the test on OVCAR-4 ovarian it was 110%; in the test with SK-OV-3 ovarian, 96.6%; with IGROV1 ovarian, 111%; in the test on OVCAR-3 ovarian, 114%. Also, the growth in the test with HS 578T breast is 92.8%; in the test with NCI/ADR-RES ovarian, 112%.
In the case of `COC1CC(O)C2=C(CC3C(/C(C)=C\CC=C(C)C)CCC3(C)O2)C1=O` (stereo not given), the growth with SK-MEL-2 melanoma was 96.9%; in the test with EKVX NSCLC, 105%; in the test with SN12C renal, 107%; in the test on UO-31 renal, 89.6%; with TK-10 renal, 92.4%; in the test on ACHN renal, 111%. In addition, the growth in the test with CAKI-1 renal is 107%; in the test on A498 renal it was 103%; in the test on CCRF-CEM leukemia, 88.1%; with MOLT-4 leukemia it was 92.2%; in the test with SR leukemia, 86.4%; in the test with RPMI-8226 leukemia, 93.6%. Besides, the growth in the test on OVCAR-8 ovarian is 99.9%; in the test with OVCAR-5 ovarian, 114%; in the test with OVCAR-4 ovarian it was 113%; in the test on SK-OV-3 ovarian it was 107%; in the test with IGROV1 ovarian, 110%; in the test on OVCAR-3 ovarian, 109%. Also, the growth is 98.6% with HS 578T breast and 103% in the test with NCI/ADR-RES ovarian.
As to `Cc1nc2ccccc2c(/C=C/c2ccc(Cl)cc2)c1C(=O)/C=C/c1ccccc1`, the growth was -14.1% (active) in the test with SK-MEL-2 melanoma; 31.5% with EKVX NSCLC; 20.6% in the test on SN12C renal; -38% (active) with UO-31 renal; 17.7% with TK-10 renal; 5.92% (active) with ACHN renal. Moreover, the growth in the test on CAKI-1 renal is 4.04% (active); in the test with A498 renal it was 44%; in the test with CCRF-CEM leukemia it was 6.45% (active); in the test on MOLT-4 leukemia, 5.35% (active); in the test with SR leukemia, 11.5%; with RPMI-8226 leukemia, -11.8% (active). Moreover, the growth with OVCAR-8 ovarian was -2.61% (active); in the test on OVCAR-5 ovarian it was -21.8% (active); in the test on OVCAR-4 ovarian, 33.1%; with SK-OV-3 ovarian it was 57.4%; with IGROV1 ovarian it was 0.031% (active); in the test on OVCAR-3 ovarian it was -35.1% (active). Moreover, the growth in the test with HS 578T breast is 25%; with NCI/ADR-RES ovarian it was 0.775% (active).
Take `Cc1ccc(C(F)(F)F)cc1N1CCN(C(=O)[C@H]2C[C@H]2c2ccc(C(F)(F)F)nc2)CC1`: the growth with SK-MEL-2 melanoma is 89.1%; in the test with EKVX NSCLC it was 90.7%; with SN12C renal it was 92.6%; with UO-31 renal it was 69%; in the test with TK-10 renal, 96.4%; with ACHN renal it was 91.8%. The growth in the test on CAKI-1 renal was 69.3%; in the test with A498 renal, 95.3%; with CCRF-CEM leukemia it was 90.2%; in the test with MOLT-4 leukemia, 73.2%; with SR leukemia it was 76%; with RPMI-8226 leukemia, 66.1%. For the same compound, the growth in the test with OVCAR-8 ovarian is 89.9%; with OVCAR-5 ovarian, 85.6%; with OVCAR-4 ovarian, 92%; with SK-OV-3 ovarian, 84.2%; in the test with IGROV1 ovarian it was 74.7%; with OVCAR-3 ovarian, 93.4%. Also, the growth in the test on HS 578T breast is 91.4%; with NCI/ADR-RES ovarian, 91.6%.
For `COc1cc(OC)cc(C(=O)Nc2cnc(Nc3ccc(N4CCOCC4)nc3)nc2Oc2ccc(C(F)(F)F)cc2)c1`, the growth was 94.6% with SK-MEL-2 melanoma; 90.2% with EKVX NSCLC; 43.6% in the test on SN12C renal; 58.1% with UO-31 renal; 81.9% with TK-10 renal; 66.4% in the test on ACHN renal. The growth is 59.7% in the test with CAKI-1 renal; 77.7% in the test on A498 renal; 86% in the test with CCRF-CEM leukemia; 80.7% with MOLT-4 leukemia; 73% in the test with SR leukemia; 86.2% with RPMI-8226 leukemia. The growth was 39.7% in the test on OVCAR-8 ovarian; 92.9% in the test with OVCAR-5 ovarian; 8.78% (active) in the test with OVCAR-4 ovarian; 111% in the test with SK-OV-3 ovarian; 77.4% in the test on IGROV1 ovarian; 62.8% in the test with OVCAR-3 ovarian. For the same compound, the growth in the test with HS 578T breast is 30.4%; in the test on NCI/ADR-RES ovarian it was 60.1%.
On to `CCOC(=O)c1cc(C(=O)c2cc(OC)cc(OC)c2)n2ccccc12`, for which the growth in the test on SK-MEL-2 melanoma is 41.7%; in the test on EKVX NSCLC, 73.7%; in the test on SN12C renal it was 66.9%; in the test with UO-31 renal, 62%; in the test on TK-10 renal it was 55.9%; with ACHN renal it was 48.6%. In addition, the growth is 42.2% in the test on CAKI-1 renal; 28.8% in the test on A498 renal; 34.6% in the test with CCRF-CEM leukemia; 30.6% in the test on MOLT-4 leukemia; 16.3% in the test on SR leukemia; 27.6% with RPMI-8226 leukemia. Further, the growth with OVCAR-8 ovarian was 42.2%; with OVCAR-5 ovarian, 95.2%; in the test with OVCAR-4 ovarian it was 72.4%; in the test on SK-OV-3 ovarian, 35.8%; in the test with IGROV1 ovarian it was 52.7%; in the test on OVCAR-3 ovarian, -5.04% (active). Moreover, the growth in the test on HS 578T breast was 39.4%; with NCI/ADR-RES ovarian, 12.4%.
In the case of `CN1CCN(CC(=O)N(C)c2ccc(N=C(c3ccccc3)c3c(O)[nH]c4ccc([N+](=O)[O-])cc34)cc2)CC1`, the growth is 52.7% in the test with SK-MEL-2 melanoma; 94.2% with EKVX NSCLC; 56.8% in the test on SN12C renal; 28.8% in the test on UO-31 renal; 103% in the test on TK-10 renal; 54% with ACHN renal. The growth is 47.1% in the test with CAKI-1 renal; 66.7% in the test with A498 renal; 15.1% in the test on CCRF-CEM leukemia; 15.7% in the test on MOLT-4 leukemia; 19.4% with SR leukemia; 82.7% in the test with RPMI-8226 leukemia. Also, the growth in the test on OVCAR-8 ovarian is 79.6%; in the test with OVCAR-5 ovarian, 122%; in the test on OVCAR-4 ovarian, 57.7%; in the test with SK-OV-3 ovarian it was 14.4%; in the test with IGROV1 ovarian it was 49.3%; in the test on OVCAR-3 ovarian it was 73.6%. Further, the values for the growth with HS 578T breast and in the test on NCI/ADR-RES ovarian were 18.2% and 90.8%, respectively.
Regarding `CN(C)CCCN(CCC1CCCCC1)CCC1CCCCC1`, the growth was 61.4% with SK-MEL-2 melanoma; 73.2% in the test on EKVX NSCLC; 80.4% with SN12C renal; 42% in the test on UO-31 renal; 85.2% in the test with TK-10 renal; 65.8% with ACHN renal. In addition, the growth was 52.9% in the test on CAKI-1 renal; 58.8% with A498 renal; 21.4% in the test on CCRF-CEM leukemia; 15.9% in the test on MOLT-4 leukemia; -35.3% (active) in the test with SR leukemia; 23.8% in the test on RPMI-8226 leukemia. For the same compound, the growth with OVCAR-8 ovarian is 81.1%; in the test on OVCAR-5 ovarian it was 83.3%; in the test on OVCAR-4 ovarian, 71.2%; in the test with SK-OV-3 ovarian, 97%; in the test with IGROV1 ovarian, 39.7%; in the test on OVCAR-3 ovarian, 34.6%. The growth is 58.1% in the test on HS 578T breast and 74.4% in the test on NCI/ADR-RES ovarian.
